# Compounds with a hit are over-represented: about 11% of the library has one in this group of screens.
# HPGD block = qHTS Assay for Inhibitors of HPGD (15-Hydroxyprostaglandin Dehydrogenase) | Potency, µM, without a hit: at the highest dose activity change, negative = inhibition, most hits filed as inhibitors | purified HPGD, NADH fluorescence kinetic, PGE2 substrate | 15-hydroxyprostaglandin dehydrogenase [NAD(+)] (Homo sapiens), P15428 | 4.3% of 150,000 active; active means well fitted inhibition curve with a large enough effect, not every such curve was filed as active; inconclusive means small, poorly fitted or top-dose-only effect, or another doubt; inactive means no such curve, though single readings can be large or run the other way; further: potency means the concentration at half of the fitted maximal effect
# Target sequence (P15428 whole entry, looked up): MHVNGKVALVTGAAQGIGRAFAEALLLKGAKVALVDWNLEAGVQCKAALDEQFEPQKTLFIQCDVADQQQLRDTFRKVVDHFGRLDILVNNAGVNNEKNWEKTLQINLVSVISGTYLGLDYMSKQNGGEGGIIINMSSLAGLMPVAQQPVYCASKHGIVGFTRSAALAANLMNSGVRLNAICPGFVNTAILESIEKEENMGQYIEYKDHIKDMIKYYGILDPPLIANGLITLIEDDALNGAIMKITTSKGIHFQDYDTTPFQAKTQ
#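 NADH formation kinetics: reaction with 30 uM PGE2 and 1 mM NAD+ (final), 20 nM enzyme, Tris-HCl pH 8 with Tween 20, after 15 min compound preincubation at room temperature. Fluorescence change, last versus first of five reads.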
# PNC assembly inh = High Content Assay for Compounds that inhibit the Assembly of the Perinucleolar Compartment; AID 2417, 2010; PC3M PTB-GFP, PNC prevalence imaging, 16 h; stronger effect = lower value; activity change (PNC), negative = inhibition, % at 10 µM; 3.1% of 140,000 active;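 active means readout at or below -70, meaning at least 70% loss of cells showing the perinucleolar compartment, a nuclear body marking cancer cells; inconclusive means readout between -30 and a set limit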;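 further: plate controls were DMSO wells for no effect and camptothecin positive control wells for full effect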
#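 PC3M cells stably expressing PTB-GFP, 750–1000 cells/well, treated 16 h at 37 °C with compound (23 nl of library stock), in duplicate. After paraformaldehyde fixation and Hoechst stain, imaged at 20x; PNC prevalence scored by image analysis.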
# ALDH1A1 block = qHTS Assay for Inhibitors of Aldehyde Dehydrogenase 1 (ALDH1A1). Aldehyde dehydrogenase 1A1 (Homo sapiens), P00352. Purified ALDH1A1, NADH fluorescence, propionaldehyde substrate. Potency, µM (doses to about 75.3 µM), for the others: at the highest dose activity, negative = inhibition, usual class: inhibitors. 7.3% of 220,000 active. AID 1030, 2008; active means well fitted inhibition curve with a large enough effect, not every such curve was filed as active; inconclusive means small, poorly fitted or top-dose-only effect, or another doubt; inactive means no such curve, though single readings can be large or run the other way;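 further: potency means the concentration at half of the fitted maximal effect; plate controls were no enzyme wells and a reference inhibitor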
# IMPase cell inh = qHTS Assay for Identifying the Cell-Membrane Permeable IMPase Inhibitors; Inositol monophosphatase 1 (Rattus norvegicus), P97697; CHO-M1 cells, IP1 accumulation, HTRF TR-FRET ratio; inhibition (IP1 accumulation), % at 46.1 µM; 120,000 tested, under 10 active; AID 901, 2007; active means well fitted curve in the direction sought with a large enough effect in the signal ratio, not every such curve was filed as active; inconclusive means small, poorly fitted or top-dose-only effect, or a change in a side signal; inactive means no such curve, though single readings can be large or run the other way; the % refers to the signal ratio;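 further: cells stimulated with carbachol in lithium chloride buffer; plate controls were DMSO basal wells for no effect and reference inhibitor wells for full effect; higher means more IMPase inhibition seen as more IP1 and lower FRET ratio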
# Target sequence (P97697 whole entry, looked up): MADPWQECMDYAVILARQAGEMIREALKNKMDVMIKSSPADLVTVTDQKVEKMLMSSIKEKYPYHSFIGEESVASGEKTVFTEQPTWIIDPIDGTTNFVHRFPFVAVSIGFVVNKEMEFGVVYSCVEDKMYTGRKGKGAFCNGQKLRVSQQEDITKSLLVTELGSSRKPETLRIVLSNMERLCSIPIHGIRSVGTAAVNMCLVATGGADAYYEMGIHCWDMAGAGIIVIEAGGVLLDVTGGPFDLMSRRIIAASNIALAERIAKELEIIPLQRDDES
#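 Cellular IMPase inhibition is scored as a rise in cytosolic IP1, detected by competitive TR-FRET between d2-labelled IP1 and a europium anti-IP1 antibody. M1-expressing CHO cells were stimulated with carbachol for 30 min at 37C, with lithium (50 mM LiCl) present in the buffer.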
# ALOX12 inhib = qHTS Assay for Inhibitors of 12-hLO (12-human lipoxygenase). 0.12% of 150,000 active. AID 1452, 2008. Potency, µM (series often up to 57.1 µM), for inactives: at the highest dose activity change, negative = inhibition, usual class: inhibitors. purified 12-hLO, xylenol orange hydroperoxide absorbance; further: potency means the concentration at half of the fitted maximal effect; nearly all actives have a fitted effect of over 55% in size
#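 Purified human 12hLO (150 nM), preincubated 15 min with compound, then 40 uM arachidonic acid for 30 min, room temperature, Hepes pH 7.0 with 0.01% Triton X-100. Hydroperoxide detected by ferrous iron/xylenol orange; 573/405 nm absorbance ratio gives reaction progress.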
# IMPase Li inh = qHTS Assay for Identifying the Cell-Membrane Permeable IMPase Inhibitors: Potentiation with Lithium; AID 1457, 2008; Potency, µM (highest dose often 59.4 µM), inactives show top-dose activity, negative = IMPase inhibition, most hits filed as inhibitors; CHO-M1 cells, IP1 TR-FRET (IP-One), carbachol + lithium; 0.35% of 210,000 active;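 further: IP1 builds up when IMPase is blocked and the TR-FRET signal falls; potency means the concentration at half of the fitted maximal effect; plate controls were basal vehicle for no effect and high inhibitor control for full effect; nearly all actives have a fitted effect of over 50% in size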
#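 Steps: plate 2000 CHO-M1 cells per well and culture 16–30 h; add compound and lithium; incubate 30 min, 37C; add d2-IP1 tracer and Eu cryptate anti-IP1 antibody in lysis buffer; read after 10 min at room temperature.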
# * = called active by the depositor; ? = inconclusive; / = no result given; [ ] = remark or other dose. Unless noted, the call rests on the fitted dose curve; in most records, active means well fitted curve in the direction sought with a large enough effect; inconclusive means small, poorly fitted or top-dose-only effect, or another doubt; inactive means no such curve, though single readings can be large; an effect the other way counts as inactive or inconclusive. Unless noted, on the % scale 0 is the no-effect control and ±100 the full control effect.
SMILES,HPGD block,PNC assembly inh,ALDH1A1 block,IMPase cell inh,ALOX12 inhib,IMPase Li inh
Cc1cc[n+](C(C)C(=O)c2ccc(-c3ccccc3)cc2)cc1 (stereo unspecified),/,/,?,/,/,18%
c1cncc(CNc2ncncc2-c2ccc3c(c2)OCO3)c1,?,/,?,/,1%,6%
O=C(O)CCCC/C=C\C[C@@H](O)/C=C/C=C/C=C\[C@@H](O)CCCC(=O)O,-15%,/,10%,/,5%,22%
O=c1c2cc(NC(=S)NCCN3CCCCCC3)ccc2nc2n1CCCCC2,/,/,20µM*,/,/,20%
Oc1c(C(c2ccccc2)N2CCCCC2)sc2ncnn12 (stereo unspecified),-20%,-2,1%,-10,6%,2%
O=C(O)/C=C/C(=O)Nc1ccccc1SC(F)(F)F,?,?,11µM*,4,-9%,1%
C=CCN(CC=C)C(=S)NC(=O)c1ccc(OC)c(Br)c1,-15%,-86*,?,-5,-15%,-3%[38.3 µM]
COC(=O)C(C(C)=O)C(NC(=O)NCc1ccccc1)c1ccccc1 (stereo unspecified),/,/,-16%[13.5 µM],/,/,/
O=C(Nc1ccc(F)cc1)N1CCC(c2nc3c(nnn3Cc3ccccc3Cl)c(=O)[nH]2)CC1,/,/,-9%,/,/,-1%
CN1/C(=C\C(=O)c2ccccc2Cl)c2ccccc2CC1(C)C,18µM*,?,2%,/,-9%,16%
Cc1ccc(S(=O)(=O)NCCCC(=O)C=[N+]=[N-])cc1,-4%,-109*,13µM*,2,-5%,2%[38.3 µM]
O=Cc1cnc(N2CCCCC2)s1,/,/,3.5µM*,/,/,5%
CN(C(=O)COc1cc(=O)n(C)c2ccccc12)c1ccc(Br)cc1,-10%,-22,22µM*,1,-8%,28%[38.3 µM]
CN(C)c1ncnc2ccc(-c3ccccc3C(F)(F)F)cc12,/,/,?,/,/,4%
Cc1ccccc1CN1C(=O)C(O)(CC(=O)c2ccncc2)c2ccccc21 (stereo unspecified),-15%,-23,0.11µM*,3,-9%,8%[38.3 µM]
CCN(CC)c1ccc(/C=C(\C#N)C(=O)c2ccc(Br)cc2)cc1,-12%,-20,11µM*,/,-1%,0%
CC(=O)c1cccc(NC(=S)NC(=O)c2ccccc2)c1,?,34,?,/,?,5%
[O-]/[N+](=C\c1ccncc1)c1ccccc1,-12%,-28,15µM*,5,-5%,1%[38.3 µM]
COc1ccc(NC(=O)c2cccc(Oc3ccc([N+](=O)[O-])cc3Cl)c2)cc1,-4%,-2,?,/,0%,0%
CSCC[C@H](NC(=O)c1ccc(Cl)c(S(=O)(=O)N2CCCC2)c1)c1nc2ccccc2[nH]1,/,?,?,-6,18µM*,/
Cn1c(CN2CCCC2)nc2cc(NC(=O)COc3ccccc3)ccc21,-4%,?,17%,-2,-2%,9%[38.3 µM]
CC(C)NC(=O)CSc1nncn1-c1ccccc1,-6%,-97*,3%,2,1%,4%[38.3 µM]
COc1ccc(NC(=O)CSc2nc3c(c(=O)n2-c2ccc(F)cc2)SCC3)cc1,-5%,?,?,1,0%,14%[38.3 µM]
O=C(c1ccccc1F)N1CCN(c2ccc([N+](=O)[O-])c(NCC3CCCO3)c2)CC1 (stereo unspecified),/,/,11µM*,/,/,12%
Cc1ccccc1C(=O)NC1CCN(Cc2nnnn2C2CCCC2)CC1,-6%,-20,-7%,-2,-2%,-2%
CC(=O)Oc1ccc2c(c1)CCC1C2CC[C@]2(C)C(OC(C)=O)CCC12 (stereo partly specified),-14%,/,9%,/,-14%,22%
